Reference: PubChem BioAssay (Tox21)
Results filed as inconclusive are left out. Activity calls are given as the source filed them. Unless noted, calls follow the shape of the full dose curve.

Assays:
[1] = Nuclear factor erythroid 2-related factor 2/antioxidant responsive element (Nrf2/ARE) small molecule agonists: luciferase reporter gene qHTS assay in human keratinocytes (AID 1919969); also: nearly all actives have a fitted effect of over 35% in size
[2] = target: Gonadotropin-releasing hormone receptor (Homo sapiens) (UniProt P30968); assay: Human gonadotropin-releasing hormone receptor (GnRHR) small molecule agonists, calcium flux assay in GnRHR-HEK293 cells (AID 1920063); also: nearly all actives have a fitted effect of over 35% in size
Sequence of Gonadotropin-releasing hormone receptor (Homo sapiens) (P30968 whole entry, looked up): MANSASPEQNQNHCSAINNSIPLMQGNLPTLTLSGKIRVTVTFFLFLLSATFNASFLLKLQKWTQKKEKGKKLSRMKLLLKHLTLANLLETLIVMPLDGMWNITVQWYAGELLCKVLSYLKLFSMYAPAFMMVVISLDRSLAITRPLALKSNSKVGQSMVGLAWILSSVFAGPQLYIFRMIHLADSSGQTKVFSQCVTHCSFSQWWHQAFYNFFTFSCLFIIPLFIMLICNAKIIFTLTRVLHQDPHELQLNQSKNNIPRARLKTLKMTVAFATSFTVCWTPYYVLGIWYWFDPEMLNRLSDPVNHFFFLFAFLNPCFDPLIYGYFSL
Summary of the method: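 Agonist mode: compounds at 15 concentrations, in triplicate, went onto calcium dye-loaded GnRHR-HEK293 cells. Intracellular calcium was then followed as 480/540 nm fluorescence at 1 s intervals over 3 min.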

[3] = G protein-coupled receptor (GPCR) small molecule agonists, calcium flux assay: HEK293 wild type cell line counter screen (AID 1920065)
Summary of the method: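 Calcium flux counter screen: compound added in agonist mode at 15 concentrations in triplicate to dye-loaded parental HEK293 cells. Fluorescence (480/540) read kinetically for 3 min; ATP served as positive control.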

[4] = p53 small molecule agonists, cell-based qHTS assay with human liver microsomes (AID 1963577)
Summary of the method: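 p53RE-bla reporter cells were pre-incubated 5 h at 37 C, then treated with compounds plus human liver microsomes (0.5 mg/mL final) and NADPH (0.5 mg/mL final) for 16 h at 37 C. Beta-lactamase activity was read by LiveBLAzer fluorescence after 2 h at room temperature.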

[5] = p53 small molecule agonists, cell-based qHTS assay with rat liver microsomes (AID 1963578)
Summary of the method: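 p53RE-bla cells were exposed to compounds together with rat liver microsomes (0.5 mg/mL final) and NADPH (0.5 mg/mL final) for 16 h at 37 C, then read by LiveBLAzer beta-lactamase fluorescence after 2 h at room temperature.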

[6] = p53 small molecule agonists, cell-based qHTS assay with human liver microsomes: qHTS cell viability counter screen (AID 1963579); also: nearly all actives have a fitted effect of over 45% in size
Summary of the method: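 p53RE-bla cells (4,000/well) were pre-incubated 5 h at 37 C, then given compounds in DMSO plus human liver microsomes (0.5 mg/mL final) and NADPH (0.5 mg/mL final) for 16 h at 37 C. Viability was read by CellTiter-Glo luminescence.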

[7] = p53 small molecule agonists, cell-based qHTS assay with rat liver microsomes: qHTS cell viability counter screen (AID 1963580); also: nearly all actives have a fitted effect of over 45% in size
Summary of the method: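 Cytotoxicity counter screen: intracellular ATP measured by CellTiter-Glo luminescence in the same wells as the beta-lactamase reporter read, on HCT-116 p53RE-bla cells exposed 16 h at 37 C to compounds with rat liver microsomes and NADPH, each 0.5 mg/mL final.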

[8] = p53 small molecule agonists, cell-based qHTS assay: qHTS cell viability counter screen (AID 1963581); also: nearly all actives have a fitted effect of over 45% in size
Summary of the method: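 Counter screen read by CellTiter-Glo luminescence (ATP content, 30 min at room temperature), run in the same wells as the beta-lactamase reporter read. HCT-116 p53RE-bla cells saw compounds for 16 h at 37 C.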

[9] = p53 small molecule agonists, cell-based qHTS assay (AID 1963582; active = well fitted activation curve with a large enough effect in the signal ratio in the repeat runs, not every such curve was filed as active; the % refers to the signal ratio)
Summary of the method: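 Read-out is beta-lactamase FRET fluorescence after 2 h at room temperature with LiveBLAzer B/G substrate. p53 response element-bla cells were treated 16 h at 37 C with compounds in DMSO, added 5 h after seeding.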

[10] = target: 5-hydroxytryptamine receptor 2A (Homo sapiens) (UniProt P28223); assay: 5-hydroxytryptamine receptor 2A (HTR2A) small molecule antagonists, cell-based qHTS assay (AID 1963586); also: nearly all actives have a fitted effect of over 45% in size
Sequence of 5-hydroxytryptamine receptor 2A (Homo sapiens) (P28223 whole entry, looked up): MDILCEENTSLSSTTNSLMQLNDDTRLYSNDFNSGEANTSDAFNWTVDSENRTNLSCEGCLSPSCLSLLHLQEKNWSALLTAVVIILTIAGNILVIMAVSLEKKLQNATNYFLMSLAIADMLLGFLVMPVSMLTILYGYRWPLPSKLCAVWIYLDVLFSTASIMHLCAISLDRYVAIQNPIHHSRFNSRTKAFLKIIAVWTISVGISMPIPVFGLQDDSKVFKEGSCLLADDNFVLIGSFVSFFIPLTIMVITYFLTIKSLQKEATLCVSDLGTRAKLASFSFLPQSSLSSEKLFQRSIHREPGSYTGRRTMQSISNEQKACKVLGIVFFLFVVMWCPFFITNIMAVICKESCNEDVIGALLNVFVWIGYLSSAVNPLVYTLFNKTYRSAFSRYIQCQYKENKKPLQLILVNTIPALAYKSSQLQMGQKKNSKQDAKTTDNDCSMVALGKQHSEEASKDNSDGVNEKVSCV
Summary of the method: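 CHO cells stably expressing human HTR2A were plated for 18 h at 37 C, then loaded with calcium dye for 1 h. Compounds were preincubated 5 min at room temperature before DOI (4 nM solution) was added. Kinetic fluorescence was read for 3 min.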

[11] = target: 5-hydroxytryptamine receptor 2A (Homo sapiens) (UniProt P28223); assay: 5-hydroxytryptamine receptor 2A (HTR2A) small molecule agonists, cell-based qHTS assay (AID 1963587); also: nearly all actives have a fitted effect of over 30% in size
Summary of the method: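 CHO cells stably expressing human HTR2A, plated 18 h, loaded with calcium dye 1 h at 37 C. Agonist mode: compounds added and intracellular calcium fluorescence recorded kinetically for 2 min at 1 sec intervals.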

[12] = target: Muscarinic acetylcholine receptor M1 (Homo sapiens) (UniProt P11229); assay: Cholinergic receptor muscarinic 1 (CHRM1) small molecule antagonists, cell-based qHTS assay (AID 1963588); also: nearly all actives have a fitted effect of over 40% in size
Sequence of Muscarinic acetylcholine receptor M1 (Homo sapiens) (P11229 whole entry, looked up): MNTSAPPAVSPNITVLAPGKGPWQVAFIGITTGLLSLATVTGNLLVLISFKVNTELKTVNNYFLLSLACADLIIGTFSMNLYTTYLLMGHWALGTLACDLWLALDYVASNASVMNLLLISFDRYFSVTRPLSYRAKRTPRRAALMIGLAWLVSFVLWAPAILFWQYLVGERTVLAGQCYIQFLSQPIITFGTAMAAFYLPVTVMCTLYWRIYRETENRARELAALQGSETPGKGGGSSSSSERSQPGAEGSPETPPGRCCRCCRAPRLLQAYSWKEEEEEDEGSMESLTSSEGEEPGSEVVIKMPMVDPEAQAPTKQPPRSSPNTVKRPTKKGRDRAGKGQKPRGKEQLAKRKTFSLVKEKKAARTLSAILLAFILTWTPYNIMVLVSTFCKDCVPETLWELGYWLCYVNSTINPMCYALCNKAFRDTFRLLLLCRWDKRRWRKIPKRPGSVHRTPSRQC
Summary of the method: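 Compounds were tested at 15 concentrations in three independent runs. Dye-loaded CHRM1-CHO cells were exposed 5 min at room temperature before stimulation by acetylcholine added at 50nM. Intracellular calcium was read kinetically on FDSS for 3 min.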

[13] = target: Muscarinic acetylcholine receptor M1 (Homo sapiens) (UniProt P11229); assay: Cholinergic receptor muscarinic 1 (CHRM1) small molecule agonists, cell-based qHTS assay (AID 1963589); also: nearly all actives have a fitted effect of over 35% in size
Summary of the method: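 Agonist-mode calcium-flux screen: compounds at 15 concentrations, three independent runs, were pin-transferred onto dye-loaded human CHRM1-CHO cells. Fluorescence was then recorded kinetically every second over minutes.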

[14] = cAMP Responsive Elements (CRE) small molecule agonists, cell-based qHTS assay (AID 1963590)
Summary of the method: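 Agonist mode: compound added to CRE-bla HEK 293T cells (2,000/well, 18 h after plating) for 3 h at 37 C/5% CO2. Reporter activity detected via FRET beta-lactamase substrate, 2 h room-temperature loading.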

[15] = cAMP Responsive Elements (CRE) small molecule antagonists, cell-based qHTS assay (AID 1963591; active = well fitted inhibition curve with a large enough effect in the signal ratio in the repeat runs, not every such curve was filed as active; the % refers to the signal ratio)
Summary of the method: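 Antagonist mode: compounds are added alongside the adenylyl cyclase activator NKH477 (0.25 uM final) to CRE-bla HEK293T cells for 3 h. LiveBLAzer FRET substrate, 2 h at room temperature, reports bla expression.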

[16] = target: Beta-2 adrenergic receptor (Homo sapiens) (UniProt P07550); assay: Adrenergic beta2 receptor (ADRB2) small molecule antagonists, cell-based qHTS assay (AID 1963592); also: series mostly up to about 92 µM; nearly all actives have a fitted effect of over 50% in size
Sequence of Beta-2 adrenergic receptor (Homo sapiens) (P07550 whole entry, looked up): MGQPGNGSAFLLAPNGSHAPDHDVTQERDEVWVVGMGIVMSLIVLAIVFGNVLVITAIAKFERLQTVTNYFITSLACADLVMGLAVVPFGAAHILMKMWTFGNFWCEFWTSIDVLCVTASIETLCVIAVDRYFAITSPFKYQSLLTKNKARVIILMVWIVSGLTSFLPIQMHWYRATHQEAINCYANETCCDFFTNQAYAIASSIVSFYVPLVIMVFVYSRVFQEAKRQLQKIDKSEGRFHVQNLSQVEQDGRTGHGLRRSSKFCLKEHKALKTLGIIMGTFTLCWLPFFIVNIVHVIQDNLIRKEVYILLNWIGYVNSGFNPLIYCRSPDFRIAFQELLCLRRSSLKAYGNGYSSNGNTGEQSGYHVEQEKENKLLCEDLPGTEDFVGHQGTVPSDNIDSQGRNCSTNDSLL
Summary of the method: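 Assay format: CHO-ADRB2 cells, 18-20hr seeding at 37C/5% CO2, then compound plus 1nM isoproterenol agonist mix for 0.5hr RT. Homogeneous time-resolved fluorescence cAMP detection after 1hr, expressed as 665/615 nm ratio.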

[17] = target: Beta-2 adrenergic receptor (Homo sapiens) (UniProt P07550); assay: Adrenergic beta2 receptor (ADRB2) small molecule agonists, cell-based qHTS assay (AID 1963593);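 also: CHO cells stably overexpressing human ADRB2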
Summary of the method: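 CHO cells stably over-expressing ADRB2 were plated overnight at 37C, then dosed with compounds plus a stimulation mix containing 100uM IBMX and 25uM Ro-20-1724 for 0.5hr at room temperature. cAMP was measured by HTRF competition, 1hr.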

[18] = target: D(2) dopamine receptor (Homo sapiens) (UniProt P14416); assay: Dopamine D2 receptor (DRD2) small molecule agonists, cell-based qHTS assay (AID 1963594); also: nearly all actives have a fitted effect of over 35% in size
Sequence of D(2) dopamine receptor (Homo sapiens) (P14416 whole entry, looked up): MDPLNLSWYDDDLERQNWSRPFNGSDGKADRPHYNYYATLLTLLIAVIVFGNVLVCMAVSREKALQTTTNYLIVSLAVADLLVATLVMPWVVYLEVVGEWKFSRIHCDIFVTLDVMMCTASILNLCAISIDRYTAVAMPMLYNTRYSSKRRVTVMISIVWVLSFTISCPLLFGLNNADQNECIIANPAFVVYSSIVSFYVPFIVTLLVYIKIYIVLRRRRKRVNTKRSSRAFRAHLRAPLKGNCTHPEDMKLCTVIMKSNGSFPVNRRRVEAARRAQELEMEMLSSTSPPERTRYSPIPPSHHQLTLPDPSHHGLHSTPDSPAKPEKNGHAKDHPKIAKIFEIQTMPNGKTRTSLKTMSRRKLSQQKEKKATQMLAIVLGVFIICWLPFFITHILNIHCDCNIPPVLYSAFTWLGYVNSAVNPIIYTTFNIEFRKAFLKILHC
Summary of the method: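 HEK293 cells stably expressing human DRD2, pre-treated with PDE inhibitor Ro20-1724 (0.1 mM final) and compound 10 min at room temperature, then stimulated with NKH477 (200nM […]) for 30 min. cAMP read by HTRF (665/620 nm).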

[19] = target: D(2) dopamine receptor (Homo sapiens) (UniProt P14416); assay: Dopamine D2 receptor (DRD2) small molecule antagonists, cell-based qHTS assay (AID 1963595; active = well fitted inhibition curve with a large enough effect in the signal ratio in the repeat runs, with a control signal flat; the % refers to the signal ratio)
Summary of the method: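 HTRF cAMP read-out at 665 and 620 nm emission (340 nm excitation). Antagonist mode: compounds were tested against 12 nM quinpirole in DRD2-HEK293 cells, with 200 nM NKH477 raising cAMP and 0.1 mM Ro20-1724 blocking its breakdown.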

[20] = target: KiSS-1 receptor (Homo sapiens) (UniProt Q969F8); assay: Human kisspeptin (KISS1R) small molecule agonists, calcium flux assay in KISS1R-HEK293 cells (AID 1920064; active = well fitted activation curve with a large enough effect in the repeat runs)
Sequence of KiSS-1 receptor (Homo sapiens) (Q969F8 whole entry, looked up): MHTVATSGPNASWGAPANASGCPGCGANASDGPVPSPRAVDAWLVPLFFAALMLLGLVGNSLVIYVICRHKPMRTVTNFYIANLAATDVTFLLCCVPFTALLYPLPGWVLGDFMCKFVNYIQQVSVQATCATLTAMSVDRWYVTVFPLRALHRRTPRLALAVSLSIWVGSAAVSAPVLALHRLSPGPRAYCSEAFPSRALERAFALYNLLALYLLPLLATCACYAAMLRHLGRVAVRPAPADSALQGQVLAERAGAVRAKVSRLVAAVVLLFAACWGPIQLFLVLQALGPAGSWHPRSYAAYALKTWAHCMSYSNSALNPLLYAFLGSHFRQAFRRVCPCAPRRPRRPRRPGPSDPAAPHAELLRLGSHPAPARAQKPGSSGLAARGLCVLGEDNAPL
Summary of the method: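 Agonist mode: intracellular calcium rise tracked at 1 s intervals over 3 min (480/540 nm) immediately after compound addition to dye-loaded KISS1R-HEK293 stable cells. Each compound tested at 15 concentrations in triplicate.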

Measured: Potency

Cc1ccc(C)cc1
not listed: [20]
inactive: all other assays above

Cc1cccc(S(=O)(=O)O)c1C
not listed: [1]
inactive: all other assays above

CC(C)Nc1ccccc1
not listed: [1] | [10] | [11]
inactive: all other assays above

NC(=O)NNC(N)=O
not listed: [2] | [14] | [16]
inactive: all other assays above

NC(=O)c1ccc(N)cc1
not listed: [1] | [6]
inactive: all other assays above

O=C(c1ccc2c(c1)C(=O)OC2=O)c1ccc2c(c1)C(=O)OC2=O
not listed: [14] | [17] | [19] | [20]
inactive: all other assays above

CCC(=O)OC
not listed: [1] | [17] | [19] | [20]
inactive: all other assays above

CC(C)(C)C1CCCCC1O (stereo not drawn)
not listed: [2] | [16] | [17] | [19]
inactive: all other assays above
